# Hits are enriched below; roughly 1.8% of the tested compounds scored in any of these assays.
# MsrA act = bovine MsrA enzyme activators, primary screen, biochemical, absorbance, HTS | 360,000 tested, 0.3% active | activation, % at 10.6 µM | Methionine sulfoxide reductase A (Bos taurus) | purified bovine MsrA, absorbance read-out; in the data active = activation above about 7.5%;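 note: 0% = vehicle and 100% = reference activator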
# m5-HT2A agonist = mouse Htr2a agonists via beta-arrestin recruitment, primary screen, cell-based, luminescence; CHO-K1 mHTR2A beta-arrestin complementation; percent of 30 µM serotonin response; 360,000 tested, 0.66% active; activation, % at 7.6 µM; 5-hydroxytryptamine receptor 2A (Mus musculus), P35363;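 active = activation above a run cutoff, the mean activation of all tested compounds plus 3 SD, cut at about 14% in these data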;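 note: 0% = plate median of compound wells and 100% = 30 µM serotonin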
# MsrA inh = bovine MsrA enzyme inhibitors, primary screen, biochemical, absorbance, HTS; inhibition, % at 15.5 µM; Methionine sulfoxide reductase A (Bos taurus); purified bovine MsrA, absorbance read-out; AID 651718, 2012; 360,000 tested, 0.75% active; in the data active = inhibition above about 4.5%;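 note: 0% = vehicle wells with enzyme and 100% = reference inhibitor wells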
# NPR1 activator = GC-A stimulated cGMP production enhancers – HEK293 GC-A cells, cGMP TR-FRET, EC30 ANP, primary screen. AID 1671463, 2021. 370,000 tested, 0.14% active. activation, % at 10 µM. 0% at EC30 ANP, 100% saturating ANP; in the data active = activation above about 40%
# NPR2 activator = human GC-B receptor activators, primary screen, HEK293 GC-B cells, cGMP TR-FRET, EC30 CNP; Atrial natriuretic peptide receptor 2 (Homo sapiens), P20594; 0% at EC30 CNP, 100% saturating CNP; activation, % at 10 µM; 370,000 tested, 0.11% active; AID 1920062, 2024;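 active = activation at 10 µM reaching about 35% in either raw or pattern-adjusted values, limit read from the data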
# * hit, by the source's call; / = not tested or not shown.
SMILES,MsrA act,m5-HT2A agonist,MsrA inh,NPR1 activator,NPR2 activator
Cc1ccc(C(=O)n2ccc3ccc(-c4ccc5ccn(Cc6ccccc6)c5c4)cc32)cc1,/,/,/,1.6,-0.3
O=C1C=C(c2ccc(F)cc2OCc2ccccc2)C[C@@H](c2ccc3c(c2)OCO3)C1,-4.3,-2.5,-0.9,30.5,39.4*
Nc1ccc(Cl)c(-c2nc3ncccc3o2)c1,-1.2,-0.4,0.2,9.2,-2.0
C[C@@H]1CCN(C2CC2)S(=O)(=O)c2c(cccc2N2CCC[C@H]2C)O1,/,/,/,0.3,-0.1
COc1cc(CNc2ccc3[nH]c(=O)[nH]c3c2)ccc1OCc1ccccc1C,-2.4,-2.9,1.7,-6.4,-11.2
C=CCOC(=O)C1=C(C)NC(=S)NC1/C=C/c1ccccc1 (stereo not given),-14.2,-8.1,1.5,42.9*,-1.6
Cc1ccccc1CN1CCCCC(NC(=O)c2ccc(Br)cc2)C1=O (stereo not given),/,/,/,3.4,-3.2
O=C1ON=C(c2ccccc2)/C1=C/c1ccco1,-2.6,-0.8,1.1,35.9,35.4*
COc1cc([N+](=O)[O-])cc2sc(NC(=O)C3CC3)nc12,-5.3,-0.3,0.9,47.4*,-4.2
COc1ccc(N2CCN(C(=O)c3cc(-c4ccc(F)cc4)[nH]c3C)CC2)cc1,-2.0,-7.4,-0.8,-3.0,2.1
CC(C)=CCC/C(C)=C/CN1C(=O)N(c2ccc(F)cc2)[C@H]2C[C@@H](c3ccccc3)[C@@H](C)[C@@H](C(=O)N3CCOCC3)C[C@H]21,/,/,0.6,-12.5,12.9
O=C(N[C@@H]1CCCc2c1cnn2-c1ccc(F)cc1F)c1ccccn1,/,/,/,-0.4,-3.2
Nc1ncc(-c2ccccc2)c(-c2ccc(O)cc2O)n1,-14.4,-4.9,2.6,46.1*,-3.6
COCCNC[C@@]12CO[C@H](c3ccc(Cl)cc3)N1[C@@H](c1ccc(Cl)cc1)SC2,/,/,/,-27.5,-17.0
O=C(CSc1nnc(-c2ccccc2F)o1)OCc1ccccc1,-4.2,-1.7,0.0,60.6*,-4.6
CC(C)[C@H]1Cn2nncc2Cn2c3ccccc3c(=O)n21,/,/,/,2.5,2.1
COc1ccccc1C(=O)N(Cc1ccccn1)CC1CCCO1 (stereo not given),/,/,/,2.6,-2.5
CN(C)C=Nc1ncc2c3ccccc3n(CCN(C)C)c2c1C#N,-9.5,8.8,3.2,7.6,6.5
CCCCn1c(N)c(Sc2ccccc2)c(=O)[nH]c1=O,-3.0,-6.5,2.4,-1.2,3.7
Cc1c(NC(=O)c2cc3c(s2)-c2ccccc2OC3)cccc1[N+](=O)[O-],-5.0,-11.3,1.9,38.9,59.4*
O=C(Nc1ccccc1C(F)(F)F)OCCCN1CCC2(CCC(c3ccccc3)CC2)C1=O (stereo not given),/,/,/,-1.1,2.1
O=C(c1ccco1)N1N=C(c2cccs2)CC1c1ccccc1O (stereo not given),-5.2,-3.6,5.9*,-5.2,-12.3
COc1cccc(C2CC3(CC(C)(C)NC(=S)N3)Oc3cc(O)ccc32)c1 (stereo not given),-3.6,0.1,0.5,55.8*,-3.0
O=C(Nc1ccc(Cl)cc1)C1CCCN1S(=O)(=O)c1cccnc1 (stereo not given),/,/,/,2.3,-6.9
N#C/C(=C\c1ccco1)C(=O)NCC1CCCO1 (stereo not given),-6.3,-3.1,7.0*,1.8,-4.8
SMILES,MsrA act,m5-HT2A agonist,MsrA inh,NPR1 activator,NPR2 activator
O=C(NCc1ccccn1)C1CC(c2ccccc2Cl)=NO1 (stereo not given),-7.8,14.8*,-0.1,0.4,1.9
CCc1c(C)c2cc(Cl)c(O)c(CN(C)C)c2oc1=O,-14.7,-2.8,3.7,4.7,0.8
COc1cc(/C=C(\C#N)c2nnc(N3CCOCC3)n2-c2ccccc2)ccc1O,-10.4,5.1,4.6*,-0.8,-6.1
O=C(Nc1cccc(Br)c1)OC1CC2CC1[C@H]1CCCCN1C2 (stereo not given in full),/,/,/,-3.6,-1.8
Cc1cc(NN)nc(NS(=O)(=O)c2ccccc2)n1,-0.1,2.0,1.3,1.4,2.8
CN(CC(=O)Nc1ccccc1Cl)C(=O)COC(=O)c1cccs1,-9.6,0.1,0.9,-0.4,-0.5
C=CC[C@H](CC(=O)NCCO)C(=O)NC[C@@H](OC(=O)[C@@H](CC=C)CC(=O)OC(C)(C)C)c1ccccc1,-10.6,-1.1,-1.1,-8.0,68.7*
CCCCOc1ccc(C(=O)NCC(=O)OC2CCOC2=O)cc1 (stereo not given),-1.8,-1.8,-1.1,57.2*,2.8
COC(=O)c1ccc2nc(-c3ccco3)c(Cc3cccc(F)c3)n2c1,-6.9,2.2,2.8,28.7,41.7*
COc1ccc(-c2ccc3c(c2)S(=O)(=O)c2cccc(C(=O)O)c2C3=O)cc1OC,-7.7,5.9,-0.4,4.4,2.4
CC(=O)Nc1ccc(C(=O)Nc2ccc(S(=O)(=O)N3CCCCC3)cc2)cc1,-1.6,-6.3,0.3,-4.8,-6.9
O=C(OCn1ncc(Cl)c(Cl)c1=O)c1ccccc1Cl,-11.8,13.4,0.3,43.0*,32.6
CC(=O)c1csc(-c2cccc(-c3nc4ccc(Cl)cn4c3NC3CCCCC3)c2)c1,-2.9,2.4,-0.7,51.3*,56.2*
CCCCCSc1nc(N2CCOCC2)c2c(c1C#N)CC(C)(C)OC2,4.9,5.7,-0.9,43.7*,47.4*
COc1ccc(-c2cccc(-c3nc4ccc(Cl)cn4c3NC3CCCCC3)c2)cc1,-1.9,-3.9,-0.5,43.5*,49.5*
Cc1occc1-c1nnc(SCC(=O)NCc2ccc(Cl)cc2)n1-c1ccccc1,/,/,/,-3.1,-6.8
Cn1nnnc1SCC(=O)Nc1nc(-c2ccc(F)c(F)c2)cs1,-3.1,9.0,-1.9,42.0*,-0.2
CCN(CC)c1ccc(/C=N/Nc2nc(C)cc(C)n2)cc1,-5.3,-3.6,3.1,-7.8,-10.5
CC(COc1cccc([N+](=O)[O-])c1)CN1CCC(C(O)(c2ccccc2)c2ccccc2)CC1 (stereo not given),/,/,/,-17.7,-9.1
CC(=O)Nc1nc2c(C)c(Cl)ccc2s1,0.1,-5.8,2.4,49.1*,-3.3
Cc1ccc2sc(NC(=O)CN3C(=O)CCC3=O)nc2c1C,-8.6,-0.1,0.1,50.1*,7.2
COc1cc(CNc2ccc3[nH]c(=O)[nH]c3c2)ccc1OCc1ccccc1F,-6.1,0.8,0.0,-2.4,43.0*
O=C(O)CCC(=O)N1CCN(c2ccc(C(=O)c3ccc(F)cc3)cc2)CC1,-10.5,3.2,4.7*,-0.5,5.1
Cc1ccc(N2CC(C(=O)N/N=C/c3sccc3C)CC2=O)cc1 (stereo not given),-1.9,-3.0,4.6*,0.7,1.2
COC(=O)c1ccc2nc(-c3ccc(C)cc3)c(Cc3ccc(C)cc3)n2c1,0.8,1.8,-0.7,34.0,50.2*
COc1ccc(C(=O)Nc2ccc(C(=O)Nc3cccnc3)cc2)cc1,-0.8,4.3,-0.7,-4.1,-5.3

# Screening results as filed in PubChem.
